The panel holds about 83,000 compounds, 20% with a hit somewhere; the sample as a whole holds those more often.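 96-well plates, one dose, 48 hours. Percent growth reported; active if below 10.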 A number with no mark means an inactive call. Activity calls are given as the source filed them.

The assay has as its system A549/ATCC NSCLC. Description: NCI-60 one-dose screen, 48 h (100 = growth as untreated, 0 = no growth, -100 = all killed). As to conditions: 10 µM unless noted. Here is the method:
Growth inhibition of the A549/ATCC human Non-Small Cell Lung tumor cell line is measured as a screen for anti-cancer activity. Cells are grown in 96 well plates and exposed to the test compound for 48 hours. Compounds are tested at a single concentration, which is 10^-5 M for most compounds. The reported endpoint is percent growth (GI% or GIPRCNT), where numbers from 0 - 100% represent growth inhibition, and numbers from -100% - 0 represent cell death. For example, a value of 40 represents 60% growth inhibition. A value of 0 means no net growth occurred over the course of the experiment. A value of -40 indicates 40% of cells at the beginning of the experiment died by the end of the experiment. A value of -100 means all cells are dead at the end of the experiment.
NCI-60 Human Tumor Cell Lines Screen was performed using the standard one-dose NCI protocol, which is described in more detail at https://dtp.cancer.gov/discovery_development/nci-60/default.htm.
Compounds with GIPRCNT values below 10 were considered active. Activity score was based on GIPRCNT using the following formula: […]
Score is 0 for GIPRCNT values of 100 or above, 50 for GIPRCNT values of 0, and 100 for GIPRCNT values of -100.
For the molecule `N#Cc1c(-c2ccccc2)cc(-c2ccccc2)n(CCCCCCC(=O)O)c1=O`, the growth is 102%.

As for `O=C1NC(=S)S/C1=C\c1cc(Br)ccc1O`, the growth is 107%.

Take `CCOc1cc(/C=C/C(=O)C(C(=O)/C=C/c2ccc(OC(=O)CNc3nc4ccccc4[nH]3)c(OCC)c2)C(=O)CNc2nc3ccccc3[nH]2)ccc1OC(=O)CNc1nc2ccccc2[nH]1`: the growth was 7.62% (active).

Turning to `COc1ccc(-c2c3c(N)nc(-c4ccncc4)nc3nc3c2c(C)nn3-c2ccccc2)cc1`, the growth is 30.8%.

`CC(=O)c1nn(-c2ccccc2)c(=Nc2ccccc2)cc1C`: the growth was 99.7%.

For `COc1ccc2c(c1)sc1nc(-c3ccc(N(C)C)cc3)cn12`, the growth is 96.6%.

As to `Nc1nc2c(nnn2Cc2ccc(Cl)c(Cl)c2)c(=O)[nH]1`, the growth was 103%.

`Cc1ccc(N/N=C(/C(=O)c2ccc(Cl)cc2)c2nc(C)cc(=O)[nH]2)cc1`: the growth was 100%.

On to `O=C(Nc1ccccc1OC(=O)c1ccccc1)c1ccccc1`, for which the growth was 81.3%.

Consider `COc1cc(-c2n[nH]nc2-c2ccccn2)cc(OC)c1OC`, for which the growth is 65.6%.

On to `CC(=O)N1N=C(c2ccc(C(F)(F)F)cc2)CC1c1ccc2c(c1)OCO2` (stereo not given), for which the growth is 91.2%.

Turning to `Clc1ccc2nc(CI)c(CI)nc2c1`, the growth was 96.1%.

As for `CCN(CC)CCNCC(=O)Oc1ccc(/C=C/C(=O)CC(=O)/C=C/c2ccc(OC(=O)CNCCN(CC)CC)c(OC)c2)cc1OC`, the growth is 38.2%.

Turning to `COc1cc(C2CC(C3C(=O)N(C)C(=O)N(C)C3=O)=NN2c2cc(Cl)cc(Cl)c2)cc(OC)c1OC` (stereo not given), the growth is 78.2%.

For the molecule `COc1ccc(OC)c(CCn2cncc2-c2c[nH]c3cc(Br)ccc23)c1`, the growth is 31.2%.

Regarding `COc1ccc(C(=O)/C=C/c2ccc(C)cc2)cc1OC`, the growth was 36.3%.

On to `Cc1cc(-c2ccccc2)cc(C)n1`, for which the growth is 92.7%.

Take `CCOC(=O)CCN(c1c(Cl)ssc1=O)C(C)C`: the growth was 93.9%.

Consider `C/C(=C\CCc1ccoc1)CC/C=C(\C)CCCN1CCOCC1`, for which the growth is 63.6%.

As to `C/C(=C\CCc1ccoc1)CC/C=C(\C)CCCNc1ccc(F)cc1`, the growth is 80.4%.

As to `COC(=O)CC1=C(c2ccc([N+](=O)[O-])cc2)CCC1=O`, the growth is 94.7%.

In the case of `O=C1C(=O)/C(=C/c2ccccc2)CCCCCC/C1=C/c1ccccc1`, the growth was 86.1%.

Turning to `Cc1cc(=O)oc2cc(OCCn3c(C)nn(-c4ccc(Cl)cc4)c3=O)ccc12`, the growth is 30.2%.

On to `O=c1[nH]c(SCc2ccccc2)nc2nc(Nc3ccc(NC(=S)Nc4ccccc4)cc3)nc(-c3ccc(O)cc3O)c12`, for which the growth is 105%.

`CCOc1cc(/C=C/C(=O)CC(=O)/C=C/c2ccc(OC(=O)CNc3nc4ccc(OC)cc4s3)c(OCC)c2)ccc1OC(=O)CNc1nc2ccc(OC)cc2s1`: the growth is 48.2%.

On to `O=C1/C(=C\c2coc3ccccc3c2=O)c2ccccc2N1c1c(Cl)cccc1Cl`, for which the growth was 26.6%.

Consider `COC(=O)[C@H](CCCCNC(=O)OCc1ccccc1)NC(=O)[C@@H](NC(=O)Nc1cc(C(F)(F)F)cc(C(F)(F)F)c1)C(C)C`, for which the growth was 45.1% [100 µM].

`Cn1c(=O)c2[nH]c(=S)n(Cc3ccccc3)c2n(C)c1=O`: the growth was 95.2%.

For the molecule `COc1ccc(/C=C2/SC(=Nc3c(C)nn(-c4ccccc4)c3N)NC2=O)cc1`, the growth was 32.4%.

As to `COc1cc(/C=C/C(=O)C(C(=O)/C=C/c2ccc(OC(=O)CCNC34CC5CC(CC(C5)C3)C4)c(OC)c2)C(=O)CCNC23CC4CC(CC(C4)C2)C3)ccc1OC(=O)CCNC12CC3CC(CC(C3)C1)C2` (stereo not given), the growth was 29.1%.

As for `COc1ccc(C2=NN(C(C)=O)C(c3c(C)nn(-c4ccccc4)c3N3CCOCC3)C2)cc1` (stereo not given), the growth was 85.5%.

As to `CC(=O)Nc1cc2c3c(cccc3c1)-c1ccccc1-2`, the growth was 34%.

For `O=C(/C=C/c1ccc(C(F)(F)F)cc1)c1ccc(Nc2nc(NCCO)nc(NCCO)n2)cc1`, the growth was 34.9%.

In the case of `O=C(Nc1nc2ccc(OC(F)(F)F)cc2s1)c1ccc(F)cc1`, the growth is 14.5%.

Regarding `CCOC(CNCc1cc(C)c2[nH]c3ccccc3c2c1C)OCC`, the growth is 81%.

`c1ccc2c(-c3nc4ccccc4[nH]3)cccc2c1`: the growth was 38.6%.

In the case of `COc1cccc(/C=N/Nc2nc3ccccc3s2)c1OC`, the growth is 69.1%.

As to `COC(=O)[C@H](Cc1cnc[nH]1)NC(=O)[C@@H](NC(=O)Nc1cc(C(F)(F)F)cc(C(F)(F)F)c1)C(C)C`, the growth was -70.8% [100 µM] (active).

On to `Cc1cc(C)nc(NS(=O)(=O)c2ccc(Nc3nc4nc(SCc5ccccc5)nc(-c5ccc(O)cc5)c4c(=O)[nH]3)cc2)n1`, for which the growth is 98%.

Take `O=C(/C=C/c1c(-c2ccccc2)[nH]c2ccccc12)S(=O)(=O)c1ccccc1`: the growth is 25.7%.

Source of the values: PubChem BioAssay (NCI).
